These results are taken from PubChem BioAssay (Tox21).

Values joined by “and” are separate entries in the source; they are usually repeats but may differ in a detail not shown here. Equal values may be shown once. Inconclusive results are not listed. Values without a mark were called inactive. Active and inactive are the calls of the source. The call rests on the fitted dose curve; in most records, active means well fitted cell-killing curve with a large enough effect in the repeat runs; inconclusive means weak or mixed curves; inactive means flat fitted curve, though single readings scatter.
On the % scale 0 is the no-effect control and ±100 the full control effect; potency means the concentration at half of the fitted maximal effect.

This assay in a line: qHTS RealTime-Glo MT Cell Viability Assay in HepG2 cells - 16 hour (AID 1224885). Further: nearly all actives have a fitted effect of over 50% in size. Particulars: RealTime-Glo luminescence; series mostly up to 76.8 µM; activity change, negative = cytotoxic: at the top concentration. From the text: U.S. Tox21 Program National Center for Advancing Translational Sciences [NCATS] NIH Chemical Genomics Center [NCGC] U.S. Environmental Protection Agency [EPA] National Institutes of Environmental Health Sciences [NIEHS] National Toxicology Program [NTP] U.S. Food and Drug Administration [FDA] Tox21 Assay Overview: Measure of cell viability is critical in the cell-base assay. Analysis of cell viability is necessary for the characterization of cell responses to cytotoxic drugs and environmental stress. A RealTime-Glo MT Cell Viability Assay to monitor cell viability in real time of continues cell culture during 40 hours of compound treatment was used to screen Tox21 10K library compounds in HepG2 cells. The RealTime-Glo MT Cell Viability Assay is a nonlytic, homogeneous, bioluminescent method to measure cell viability in real time using a simple, plate-based method. The assay involves adding NanoLuc luciferase and a cell-permeant prosubstrate to cells in culture. Viable cells reduce the proprietary prosubstrate to generate a substrate for NanoLuc luciferase. This substrate diffuses from cells into the surrounding culture medium, where it is rapidly used by the NanoLuc Enzyme to produce a luminescent signal. The signal correlates with the number of viable cells, making the assay well suited for cytotoxicity studies.
Tox21 Assay Protocol Summary: The mixture of HepG2 cell suspension and reagents were dispensed at 600cells/6 ul/well in 1536-well tissue culture treated black solid bottom plates using a Multidrop dispenser. After the assay plates were incubated at a 37 C/5% CO2 incubator for 5 hours, 23 nL of compounds dissolved in DMSO, positive and negative controls was transferred to the assay plate by a pintool work station. The plates were incubated at 37 C for 40 hours. The luminescence intensity were measured at 0h, 8h, 16h, 24h, 32h and 40h time points using ViewLux plate reader during compound treatment.
In general terms: qHTS replaces the single test concentration by a dilution series.
For `Nc1ccc(NCCO)c([N+](=O)[O-])c1`, the “activity change, negative = cytotoxic” value was -8.66%.
As for `CN1CCCCC1CCN1c2ccccc2Sc2ccc(S(C)=O)cc21` (stereo not given), the “activity change, negative = cytotoxic” value is 0.532% [at 35.3 µM].
On the same count and under the same terms, as for `OC1CCC(C2CCCCC2)CC1` (stereo not given), the figure is -16.2%; as for `Cc1cccc2cccnc12`, 0.224%.
Regarding `CC1(C)CCC[C@]2(C)[C@H]3CCO[C@]3(C)CC[C@@H]12`, the “activity change, negative = cytotoxic” value is -0.195%.
As for `CCCC(=O)OC(C)(C)Cc1ccccc1`, the “activity change, negative = cytotoxic” value was -3.13%.
As for `CCc1oc2ccccc2c1C(=O)c1cc(I)c(O)c(I)c1`, the “activity change, negative = cytotoxic” value is -0.836% [at 35.3 µM].
Take `CCCCCc1ccc(Cl)cc1`: the “activity change, negative = cytotoxic” value is 6.61%.
Still for that read-out and setting: as for `Cc1cc(-c2ccc(N=Nc3cc(S(=O)(=O)O)c4ccccc4c3N)c(C)c2)ccc1N=Nc1cc(S(=O)(=O)O)c2ccccc2c1N`, the figure is -8.24%.
Consider `[Cu+]`, for which the “activity change, negative = cytotoxic” value was -18%.
For `CCCCCCCCCCCCCCCC[N+](C)(C)CC`, the Potency is 49.1 µM (active) and 23.9 µM (active).
Regarding `CCN(CC)C(=O)c1cc(S(=O)(=O)Cc2ccccc2)c(N2CCC(c3ccccc3)CC2)cc1N(CC)CCN(C)C`, the Potency was 19.3 µM (active).
`[Cl][Pt-2]([Cl])([Cl])[Cl]`: the “activity change, negative = cytotoxic” value is 0.247%.
Same read-out and setting: as for `COc1cc2nc(N3CCN(C(=O)c4ccco4)CC3)nc(N)c2cc1OC`, the figure is -15.2% [at 15.8 µM]; as for `Cc1nc2n(c(=O)c1CCN1CCC(c3noc4cc(F)ccc34)CC1)CCCC2`, -7.52% [at 35.3 µM].
Take `C#CC1(O)CC[C@H]2[C@@H]3CCC4=CCCC[C@@H]4[C@H]3CC[C@@]21C` (stereo not given in full): the Potency is 23.9 µM (active).
Take `c1ccsc1`: the “activity change, negative = cytotoxic” value is 0.992%.
For the molecule `O=C(/C=C/c1ccccc1)OC/C=C/c1ccccc1`, the “activity change, negative = cytotoxic” value was -14.7%.
The same measure, in the same setting: the same measure for `COc1ccc(NC(=O)CC(C)=O)cc1`: 5.27%.
Take `Cc1ccc(N/N=c2\c(=O)cc/c(=N\Nc3ccc(S(=O)(=O)O)cc3)c2=O)c(C)c1`: the “activity change, negative = cytotoxic” value was -16.6%.
As for `CC(C)CCOC(=O)/C=C/c1ccccc1`, the “activity change, negative = cytotoxic” value was 0.88%.
Same read-out and setting: as for `CCO[Si](OCC)(OCC)OCC`, the figure is -0.221%; as for `CCc1cccc(CC)c1NC(=O)CN(CC(=O)O)CC(=O)O`, 0.174% [at 35.3 µM].
With `Cc1c2ccccc2c(C)c2c1ccc1ccccc12`, the “activity change, negative = cytotoxic” value is -14.1%.
As to `CCCCC(CC)COC(=O)CCCCC(=O)OCc1ccccc1` (stereo not given), the “activity change, negative = cytotoxic” value was -6.06%.
Regarding `COc1cc(/C=C/c2ccccc2)oc(=O)c1`, the “activity change, negative = cytotoxic” value is -3.32%.
With `Clc1nnc(Cl)c2ccccc12`, the “activity change, negative = cytotoxic” value is -15.3%.
With `C#C[C@]1(OC(C)=O)CC[C@H]2[C@@H]3CCC4=C[C@@H](OC(C)=O)CC[C@@H]4[C@H]3CC[C@@]21C`, the “activity change, negative = cytotoxic” value is -14.1% [at 35.3 µM].
For `OC[C@H]1O[C@H](O[C@H]2O[C@H](CO)[C@@H](O)[C@H](O)[C@H]2O)[C@H](O)[C@@H](O)[C@@H]1O`, the “activity change, negative = cytotoxic” value was 0.054%.
In the case of `O=C(/C=C/c1ccc(O)c(O)c1)O[C@@H](C(=O)O)[C@@H](OC(=O)/C=C/c1ccc(O)c(O)c1)C(=O)O`, the “activity change, negative = cytotoxic” value is -0.559%.
Take `C=C(CC)C(=O)c1ccc(OCC(=O)O)c(Cl)c1Cl`: the Potency result was “inactive”.
Consider `CCCCCCCCCCC[C@@H](C[C@@H]1OC(=O)[C@H]1CCCCCC)OC(=O)[C@H](CC(C)C)NC=O`, for which the “activity change, negative = cytotoxic” value is -14% [at 35.3 µM].
`O=C1CCCCCCCCCCCCCCCO1`: the “activity change, negative = cytotoxic” value was -1.18%.
On the same count and under the same terms, as for `CCC(=O)C(=O)CC`, the figure is 0.885%.
In the case of `COC(=O)c1ccccc1C`, the “activity change, negative = cytotoxic” value was 1.07%.
Turning to `CCCC1CCC(=O)CC1`, the “activity change, negative = cytotoxic” value was 0.734%.
Consider `COc1c(C)c2c(c(O)c1C/C=C(\C)CCC(=O)OCCN1CCOCC1)C(=O)OC2`, for which the “activity change, negative = cytotoxic” value was 5.71% [at 35.3 µM].
In the case of `Cc1cccc(C)c1NC(=O)c1ccc(N)cc1`, the “activity change, negative = cytotoxic” value was 8.72% [at 35.3 µM].
As for `COc1ccc(-c2coc3cc(O)ccc3c2=O)cc1`, the “activity change, negative = cytotoxic” value was -2.44%.
Consider `O=c1[nH]c(=O)n([C@H]2C[C@H](O)[C@@H](CO)O2)cc1F`, for which the “activity change, negative = cytotoxic” value is -0.369% [at 35.3 µM].
